Test results published in PubChem BioAssay AID1159580 (chemical genetic matrix, 2015).
The campaign covered roughly 5,500 compounds. About 2,000 (36%) were called active. Another 18% or so got no clear call; they are omitted. This is one part of the list. Values without a mark were called inactive. Cut-off read from the data, not from the text of the source: active = normalized growth mostly below about 0.91 (no sharp cut-off); inconclusive = no clear call, values can overlap the other calls; inactive = mostly above about 0.92.

Assay: chemical genetic growth profiling, strain panel (AID 1159580);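 note: tested at 20 µM; growth read once vehicle control cultures reached saturation at 30 °C; 1 = growth at the plate median or of vehicle wells; lower values mean less growth of the strain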
Settings: S. cerevisiae deletion strains, growth OD

## CC(C)c1ccc(NCC(O)CSc2ccccc2)cc1 (stereo unspecified)
Locus YAR019C, strain CDC15, active compounds read low
  normalized growth: 0.956
Locus YBL105C, strain PKC1, active compounds read low
  normalized growth: 0.957
Locus YBR135W, strain CKS1, active compounds read low
  normalized growth: 0.952
Locus YBR136W, strain MEC1, active compounds read low
  normalized growth: 0.952
Locus YBR160W, strain CDC28, active compounds read low
  normalized growth: 0.966
Locus YDL017W, strain CDC7, active compounds read low
  normalized growth: 0.969
Locus YDL028C, strain MPS1, active compounds read low
  normalized growth: 0.955
Locus YDL101C, strain DUN1, active compounds read low
  normalized growth: 0.951
Locus YDL108W, strain KIN28, active compounds read low
  normalized growth: 0.943
Locus YDL132W, strain cdc53, active compounds read low
  normalized growth: 0.948
Locus YDL214C, strain PRR2, active compounds read low
  normalized growth: 0.808
Locus YDR052C, strain DBF4, active compounds read low
  normalized growth: 0.974
Locus YDR054C, strain cdc34, active compounds read low
  normalized growth: 0.947
Locus YDR226W, strain ADK1, active compounds read low
  normalized growth: 0.983
Locus YDR477W, strain SNF1, active compounds read low
  normalized growth: 0.805
Locus YER123W, strain YCK3, active compounds read low
  normalized growth: 0.755
Locus YER133W, strain GLC7, active compounds read low
  normalized growth: 0.796
Locus YFL009W, strain cdc4, active compounds read low
  normalized growth: 0.952
Locus YFL029C, strain CAK1, active compounds read low
  normalized growth: 0.952
Locus YFR003C, strain YPI1, active compounds read low
  normalized growth: 0.959
Locus YFR019W, strain FAB1, active compounds read low
  normalized growth: 0.928
Locus YFR028C, strain CDC14, active compounds read low
  normalized growth: 0.957
Locus YGR040W, strain KSS1, active compounds read low
  normalized growth: 0.801
Locus YGR052W, strain FMP48, active compounds read low
  normalized growth: 0.717
Locus YGR092W, strain DBF2, active compounds read low
  normalized growth: 0.696
Locus YHR030C, strain SLT2, active compounds read low
  normalized growth: 0.655 (active)
Locus YHR079C, strain IRE1, active compounds read low
  normalized growth: 0.7
Locus YHR082C, strain KSP1, active compounds read low
  normalized growth: 0.733
Locus YHR205W, strain SCH9, active compounds read low
  normalized growth: 0.756
Locus YIL147C, strain SLN1, active compounds read low
  normalized growth: 0.952
Locus YJL095W, strain BCK1, active compounds read low
  normalized growth: 0.708
Locus YJL128C, strain PBS2, active compounds read low
  normalized growth: 0.968
Locus YJL157C, strain FAR1, active compounds read low
  normalized growth: 0.845
Locus YJR016C, strain ILV3, active compounds read low
  normalized growth: 0.962
Locus YJR066W, strain TOR1 (second series), active compounds read low
  normalized growth: 0.819
Locus YJR066W, strain TOR1, active compounds read low
  normalized growth: 0.786
Locus YKL048C, strain ELM1, active compounds read low
  normalized growth: 0.731 (active)
Locus YKL067W, strain YNK1, active compounds read low
  normalized growth: 0.834
Locus YKL101W, strain HSL1, active compounds read low
  normalized growth: 0.746
Locus YKL193C, strain SDS22, active compounds read low
  normalized growth: 0.944
Locus YKL203C, strain TOR2, active compounds read low
  normalized growth: 0.814
Locus YLR113W, strain HOG1, active compounds read low
  normalized growth: 0.405 (active)
Locus YLR133W, strain CKI1, active compounds read low
  normalized growth: 0.843
Locus YLR403W, strain SFP1, active compounds read low
  normalized growth: 0.842
Locus YML070W, strain DAK1, active compounds read low
  normalized growth: 0.766
Locus YMR001C, strain CDC5, active compounds read low
  normalized growth: 0.956
Locus YMR205C, strain PFK2 (second series), active compounds read low
  normalized growth: 0.815
Locus YMR277W, strain FCP1, active compounds read low
  normalized growth: 0.953
Locus YNL006W, strain LST8, active compounds read low
  normalized growth: 0.962
Locus YNL020C, strain ARK1, active compounds read low
  normalized growth: 0.812
Locus YNL161W, strain CBK1, active compounds read low
  normalized growth: 0.963
Locus YNL183C, strain NPR1, active compounds read low
  normalized growth: 0.64
Locus YNL207W, strain RIO2, active compounds read low
  normalized growth: 0.951
Locus YNL222W, strain SSU72, active compounds read low
  normalized growth: 0.953
Locus YNL307C, strain MCK1 (second series), active compounds read low
  normalized growth: 0.802
Locus YOL078W, strain AVO1, active compounds read low
  normalized growth: 0.958
Locus YOL136C, strain PFK27, active compounds read low
  normalized growth: 0.781
Locus YOR061W, strain CKA2, active compounds read low
  normalized growth: 0.856
Locus YOR119C, strain RIO1, active compounds read low
  normalized growth: 0.761
Locus YOR231W, strain MKK1, active compounds read low
  normalized growth: 0.634
Locus YOR329C, strain SCD5, active compounds read low
  normalized growth: 0.964
Locus YPL031C, strain PHO85, active compounds read low
  normalized growth: 0.74
Locus YPL153C, strain RAD53, active compounds read low
  normalized growth: 0.741
Locus YPL204W, strain HRR25, active compounds read low
  normalized growth: 0.696
Locus YPL209C, strain IPL1, active compounds read low
  normalized growth: 0.964
Locus YPL256C, strain CLN2, active compounds read low
  normalized growth: 0.621 (active)
Locus YPR025C, strain CCL1, active compounds read low
  normalized growth: 0.957
Locus YPR106W, strain ISR1, active compounds read low
  normalized growth: 0.94
Locus YPR111W, strain DBF20, active compounds read low
  normalized growth: 0.936
Strain NNK1, active compounds read low
  normalized growth: 0.913
Strain TSCII, active compounds read low
  normalized growth: 0.954
